The source holds several records for some structures; these can differ, active in one and inactive in another. Calls of active or inactive are those of the source. How the source made its calls: active means hit-call score of the fitted dose curve at least 0.9, where 1 is the maximum; inactive means score below 0.9.
Columns and labels:
[1] = BSK_CASM3C_SRB: Viability Assessment in the BioMAP Diversity Plus: CASM3C Assay (AID 2283050); conditions: primary human coronary artery smooth muscle cells;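 further: total protein by SRB staining as cytotoxicity measure in parallel cultures; cells exposed to compound for 24 h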
[2] = read-out: Thrombomodulin, THBD (gene 7056); assay: BSK_CASM3C_Thrombomodulin: BioMAP Diversity Plus: CASM3C Assay for Thrombomodulin Biomarker Activity (AID 2283051); conditions: primary human coronary artery smooth muscle cells; actives raise or lower the signal;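 further: thrombomodulin protein level measured by ELISA 24 h after dosing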
[3] = read-out: Tissue Factor, F3 (gene 2152); assay: BSK_CASM3C_TissueFactor: BioMAP Diversity Plus: CASM3C Assay for Tissue Factor Biomarker Activity (AID 2283052); conditions: primary human coronary artery smooth muscle cells; actives raise or lower the signal;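 further: cell surface tissue factor protein level read by ELISA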
[4] = read-out: Interferon-gamma inducible Protein 10 (IP10), CXCL10 (gene 3627); assay: BSK_hDFCGF_IP10: BioMAP Diversity Plus: hDFCGF Assay for Interferon-gamma inducible Protein 10 (IP10) Biomarker Activity (AID 2283053); conditions: primary human foreskin fibroblasts; actives raise or lower the signal
Summary of the method: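 ELISA quantification of IP-10 after a 24 h chemical exposure of human dermal foreskin fibroblast primary cultures. Both increases and decreases versus DMSO fitted.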

[5] = read-out: Urokinase-type plasminogen activator receptor (uPAR), PLAUR (gene 5329); assay: BSK_CASM3C_uPAR: BioMAP Diversity Plus: CASM3C Assay for Urokinase-type plasminogen activator receptor (uPAR) Biomarker Activity (AID 2283054); conditions: primary human coronary artery smooth muscle cells; actives raise or lower the signal;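 further: cell-surface uPAR protein level quantified by ELISA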
[6] = read-out: Vascular cell adhesion molecule 1 (VCAM1), VCAM1 (gene 7412); assay: BSK_CASM3C_VCAM1: BioMAP Diversity Plus: CASM3C Assay for Vascular cell adhesion molecule 1 (VCAM1) Biomarker Activity (AID 2283055); conditions: primary human coronary artery smooth muscle cells; actives raise or lower the signal;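 further: VCAM-1 protein level quantified by ELISA on the cells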
[7] = read-out: Collagen III, COL3A1 (gene 1281); assay: BSK_hDFCGF_CollagenIII: BioMAP Diversity Plus: hDFCGF Assay for Collagen III Biomarker Activity (AID 2283056); conditions: primary human foreskin fibroblasts; actives raise or lower the signal
Summary of the method: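 ELISA read-out of collagen III from human skin fibroblast cultures sampled 24 h post-dosing. Values were derived by bidirectional fitting relative to the DMSO vehicle control.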

[8] = read-out: Epidermal growth factor receptor (EGFR), EGFR (gene 1956); assay: BSK_hDFCGF_EGFR: BioMAP Diversity Plus: hDFCGF Assay for Epidermal growth factor receptor (EGFR) Biomarker Activity (AID 2283057); conditions: primary human foreskin fibroblasts; actives raise or lower the signal
Summary of the method: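 EGFR levels by ELISA in human dermal fibroblast cultures, 24 h post-treatment, fitted bidirectionally versus DMSO. Parallel wells stained with sulforhodamine B to detect overt cytotoxicity.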

[9] = read-out: Macrophage colony-stimulating factor (MCSF), CSF1 (gene 1435); assay: BSK_hDFCGF_MCSF: BioMAP Diversity Plus: hDFCGF Assay for Macrophage colony-stimulating factor (MCSF) Biomarker Activity (AID 2283060); conditions: primary human foreskin fibroblasts; actives raise or lower the signal
Summary of the method: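 Primary human foreskin fibroblasts dosed with chemical; 24 h later, M-CSF quantified by ELISA; curves fitted in both directions vs DMSO negative control.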

[10] = BSK_hDFCGF_SRB: Viability Assessment in the BioMAP Diversity Plus: hDFCGF Assay (AID 2283061); conditions: primary human foreskin fibroblasts;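 further: cells exposed to compound for 24 h before the read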
Summary of the method: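 Readout is SRB absorbance at 560 nm, reflecting total protein in parallel cultures of human foreskin fibroblasts harvested 24 h after chemical dosing. Activity was fitted bidirectionally relative to DMSO.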

[11] = read-out: TIMP metallopeptidase inhibitor 1 (TIMP1), TIMP1 (gene 7076); assay: BSK_hDFCGF_TIMP1: BioMAP Diversity Plus: hDFCGF Assay for TIMP metallopeptidase inhibitor 1 (TIMP1) Biomarker Activity (AID 2283062); conditions: primary human foreskin fibroblasts; actives raise or lower the signal
Summary of the method: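 Human skin fibroblasts (primary), hDFCGF system; compound exposure 24 h; TIMP-1 by ELISA; bidirectional fit vs DMSO negative control; overt cytotoxicity by SRB in parallel wells.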

[12] = read-out: Monokine induced gamma interferon (MIG), CXCL9 (gene 4283); assay: BSK_hDFCGF_MIG: BioMAP Diversity Plus: hDFCGF Assay for Monokine induced gamma interferon (MIG) Biomarker Activity (AID 2283063); conditions: primary human foreskin fibroblasts; actives raise or lower the signal
Summary of the method: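 Chemicals were added to primary human foreskin fibroblast cultures, which were sampled 24 h later. MIG levels were then quantified by ELISA and responses fitted in both directions relative to DMSO.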

[13] = read-out: Matrix Metallopeptidase 1 (MMP1), MMP1 (gene 4312); assay: BSK_hDFCGF_MMP1: BioMAP Diversity Plus: hDFCGF Assay for Matrix Metallopeptidase 1 (MMP1) Biomarker Activity (AID 2283064); conditions: primary human foreskin fibroblasts; actives raise or lower the signal
Summary of the method: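 Human foreskin fibroblasts exposed to chemical for 24 h; MMP1 detected by ELISA, with DMSO as baseline for bidirectional fitting.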

[14] = read-out: Plasminogen activator inhibitor-1 (PAI1), SERPINE1 (gene 5054); assay: BSK_hDFCGF_PAI1: BioMAP Diversity Plus: hDFCGF Assay for Plasminogen activator inhibitor-1 (PAI1) Biomarker Activity (AID 2283066); conditions: primary human foreskin fibroblasts; actives raise or lower the signal
Summary of the method: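 PAI-1 levels in human dermal foreskin fibroblasts were quantified by ELISA 24 h after dosing, with gain or loss analysed against DMSO. Overt cytotoxicity was checked by sulforhodamine B total-protein staining in parallel cultures.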

[15] = read-out: Intercellular Adhesion Molecule 1 (ICAM1), ICAM1 (gene 3383); assay: BSK_KF3CT_ICAM1: BioMAP Diversity Plus: KF3CT Assay for Intercellular Adhesion Molecule 1 (ICAM1) Biomarker Activity (AID 2283067); conditions: primary human keratinocytes with fibroblasts; actives raise or lower the signal
Summary of the method: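 ICAM-1 levels are measured by ELISA 24 h after dosing a primary human co-culture of keratinocytes and foreskin fibroblasts. Activity in either direction is fitted relative to DMSO vehicle.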

[16] = read-out: Interferon-gamma inducible Protein 10 (IP10), CXCL10 (gene 3627); assay: BSK_KF3CT_IP10: BioMAP Diversity Plus: KF3CT Assay for Interferon-gamma inducible Protein 10 (IP10) Biomarker Activity (AID 2283068); conditions: primary human keratinocytes with fibroblasts; actives raise or lower the signal
Summary of the method: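 In a primary skin co-culture of keratinocytes and fibroblasts, IP-10 is quantified by ELISA at 24 h after dosing. SRB staining of parallel wells monitors overt toxicity. Curves are fitted both directions against DMSO.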

[17] = BSK_KF3CT_SRB: Viability Assessment in the BioMAP Diversity Plus: KF3CT Assay (AID 2283069); conditions: primary human keratinocytes with fibroblasts;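 further: read 24 h after compound addition; fitted for both signal gain and loss against DMSO baseline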
Summary of the method: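 Overt cytotoxicity is assessed as total protein by sulforhodamine B staining in parallel human skin co-cultures at 24 h after dosing. DMSO serves as negative control and baseline.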

[18] = BSK_hDFCGF_Proliferation: Cell Proliferation Assessment in the BioMAP Diversity Plus: hDFCGF Assay (AID 2283059); conditions: primary human foreskin fibroblasts;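 further: curves fitted for both rise and fall of signal versus DMSO baseline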
Summary of the method: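 Primary human foreskin fibroblasts, sub-confluent; […]; 10% TCA fix, 0.1% SRB stain, A560 total protein. Gain/loss fitted bidirectionally vs DMSO control.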

[19] = read-out: Interleukin-8 (IL8), CXCL8 (gene 3576); assay: BSK_hDFCGF_IL8: BioMAP Diversity Plus: hDFCGF Assay for Interleukin-8 (IL8) Biomarker Activity (AID 2283058); conditions: primary human foreskin fibroblasts; actives raise or lower the signal
Summary of the method: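 Cells used are human skin primary fibroblasts. Chemical is added, cultures run 24 h, then IL-8 is quantified by ELISA, and gain or loss versus DMSO control is fitted in both directions.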

[20] = read-out: Vascular cell adhesion molecule 1 (VCAM1), VCAM1 (gene 7412); assay: BSK_hDFCGF_VCAM1: BioMAP Diversity Plus: hDFCGF Assay for Vascular cell adhesion molecule 1 (VCAM1) Biomarker Activity (AID 2283065); conditions: primary human foreskin fibroblasts; actives raise or lower the signal
Summary of the method: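 Human foreskin fibroblast primary cells, chemical exposure 24 h; VCAM-1 by ELISA; bidirectional fit, DMSO = negative control/baseline.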

Measured: AC50

OCC(F)(F)C(F)(F)C(F)(F)C(F)F
inactive: [1] | [2] | [3] | [4] | [5] | [6] | [7] | [8] | [9] | [10] | [11] | [12] | [13] | [14] | [15] | [16] | [17]
active: [14] 1.98 µM

O=S(=O)(O)C(F)(F)C(F)(F)C(F)(F)C(F)(F)C(F)(F)C(F)(F)C(F)(F)F
not listed: [19] | [20]
inactive: all other assays above

O=S(=O)(OCC(F)F)C(F)(F)F
active: [14] 1.42 µM
inactive: [1] | [2] | [3] | [4] | [5] | [6] | [7] | [8] | [18] | [9] | [10] | [11] | [12] | [13] | [14] | [15] | [16] | [17]

C=CC/C=C/C/C=C/C/C=C/C
active: [13] 0.016 µM | [14] 0.141 µM
not listed: [18] | [20]
inactive: all other assays above

Cc1ccc(S(=O)(=O)OCC(F)(F)C(F)(F)C(F)(F)C(F)(F)C(F)(F)C(F)F)cc1
not listed: [18] | [20]
inactive: all other assays above

O=C(O)C(F)(F)C(F)(F)C(F)(F)F
not listed: [19] | [20]
inactive: all other assays above

O=S(=O)(OCCOC(F)(F)F)C(F)(F)F
not listed: [19] | [20]
inactive: all other assays above

FC1CC(F)(F)C(F)(F)C1(F)F (stereo not drawn)
inactive: [1] | [2] | [3] | [4] | [5] | [6] | [7] | [8] | [9] | [10] | [11] | [12] | [13] | [14] | [15] | [16] | [17]
active: [10] 21.1 µM

CO[Si](OC)(c1ccccc1)c1ccccc1
active: [1] 31.1 µM | [3] 30.7 µM | [5] 29.5 µM | [6] 35.7 µM | [7] 32 µM | [18] 28.1 µM | [9] 32.5 µM | [10] 36 µM | [17] 32.6 µM
not listed: [19] | [20]
inactive: all other assays above

FC(F)(F)C(F)(F)C(F)(F)C(F)(F)C(F)(F)C(F)(F)C(F)(F)Br
not listed: [19]
inactive: all other assays above

OCCCC(F)(F)C(F)(F)C(F)(F)F
not listed: [18] | [19] | [20]
inactive: all other assays above

CCCCNc1ccccc1
not listed: [19]
inactive: all other assays above

O=C(O)C(F)(F)C(F)(F)OC(F)(F)F
not listed: [18] | [19] | [20]
inactive: all other assays above

CCCCCCCCC(F)(F)C(F)(F)C(F)(F)C(F)(F)C(F)(F)C(F)(F)F
not listed: [19] | [20]
inactive: all other assays above

C=CC(=O)OCC(F)(F)C(F)(F)C(F)(F)C(F)(F)C(F)(F)C(F)(F)C(F)(F)F
not listed: [18] | [19] | [20]
inactive: all other assays above

Nc1ccc([N+](=O)[O-])cc1O
active: [2] 20 µM
not listed: [18] | [20]
inactive: all other assays above

O=C(O)C(F)(OC(F)(F)C(F)(OC(F)(F)C(F)(OC(F)(F)C(F)(F)C(F)(F)F)C(F)(F)F)C(F)(F)F)C(F)(F)F (stereo not drawn)
not listed: [18] | [20]
inactive: all other assays above

O=C(CC(=O)C(F)(F)C(F)(F)F)C(F)(F)F
not listed: [18] | [19] | [20]
inactive: all other assays above
